CYP2C19 inh – blocks human cytochrome P450 2C19; CYP2C19 Supersomes, luciferin-H EGE luminescence, 30 min; inhibition, % at 5 µM; 21% of 96,000 active; AID 778;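 active = CYP2C19 inhibition above a set limit at 5 µM in the primary screen, cut at about 50% in these data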
CYP2C19 activ – increases human CYP2C19 enzyme activity. P33261. recombinant CYP2C19, luciferin-H EGE luminescence; stronger effect = higher value; 0 = fully inhibited enzyme, 1 = untreated enzyme. activation factor at 5 µM. 96,000 tested, under 10 active. AID 1025;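 active = activation factor of at least 2 at 5 µM in the primary screen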
CYP2C9 inhib – blocks human cytochrome P450 2C9; P11712; CYP2C9 Supersomes, luciferin-H conversion, luminescence; inhibition, % at 5 µM; 20% of 96,000 active; AID 777;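 active = blocking of liver enzyme CYP2C9 beyond about 50% at 5 µM, limit read from the data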
Target sequence (P11712 whole entry, looked up): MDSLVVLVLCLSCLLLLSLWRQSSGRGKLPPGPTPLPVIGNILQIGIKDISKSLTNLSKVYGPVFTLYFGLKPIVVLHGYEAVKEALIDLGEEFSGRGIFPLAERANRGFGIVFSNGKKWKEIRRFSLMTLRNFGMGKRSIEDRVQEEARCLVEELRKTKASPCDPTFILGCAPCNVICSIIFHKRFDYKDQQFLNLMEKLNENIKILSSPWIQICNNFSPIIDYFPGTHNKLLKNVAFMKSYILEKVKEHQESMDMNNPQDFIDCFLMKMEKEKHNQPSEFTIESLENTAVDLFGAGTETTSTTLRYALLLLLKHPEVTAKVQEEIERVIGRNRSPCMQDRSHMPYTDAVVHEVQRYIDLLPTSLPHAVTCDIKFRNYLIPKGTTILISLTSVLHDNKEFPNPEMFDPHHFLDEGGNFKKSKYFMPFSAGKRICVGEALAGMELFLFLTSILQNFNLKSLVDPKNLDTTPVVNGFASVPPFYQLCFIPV
Cav3 T inh – human Cav3.2 channel inhibition, primary screen. O95180. B-score at 10 µM. 4% of 100,000 active. AID 449739. Cav3.2-expressing cells, Fluo-4 calcium fluorescence FDSS; stronger effect = lower value;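 active = single-dose well whose peak fluorescence ratio is a statistical outlier from its plate by either plate-standardised score or position-corrected B-score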
CYP2C9 act – increases human cytochrome P450 2C9 activity | P11712 | recombinant CYP2C9, luciferin-H conversion, luminescence; stronger effect = higher value; factor 1 = untreated enzyme, 0 = blocked | activation factor at 5 µM | 1.4% of 96,000 active | AID 1024;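 active = activation factor of 2 or more for CYP2C9 at a 5 µM dose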
A number is an active result; – = inactive; · = not tested or not shown. Most compounds without a hit are left out; they make up all but 27% or so of the library.

SMILES | CYP2C19 inh | CYP2C19 activ | CYP2C9 inhib | Cav3 T inh | CYP2C9 act
C=CCn1c(SCc2csc(C)n2)nc2sc3c(c2c1=O)CCC(C)C3 (stereo not drawn) | · | · | · | – | ·
COC(=O)COc1ccc(S(=O)(=O)N2CCc3ccccc3C2)cc1 | 66 | – | – | – | 2
Cc1ccccc1CNC(=O)c1ccc(CSCc2ccccc2)cc1 | – | – | – | -5.92 | –
CCOC(=O)C1CCCCN1Cc1cccc(F)c1 (stereo not drawn) | 89 | – | – | – | –
O=C(c1csc2ccccc12)n1cccn1 | – | – | – | · | –
CCOC(=O)c1c(C)oc2cc(Br)c(OC(=O)N3CCOCC3)cc12 | 76 | – | 51 | – | –
COc1ccc2c(c1)NC1(O)c3ccccc3C(=O)C21O (stereo not drawn) | – | – | – | – | –
O=C(c1cnn2c(C(F)(F)F)cc(-c3cccs3)nc12)N1CCN(C(c2ccccc2)c2ccccc2)CC1 | · | · | · | -4.22 | ·
CCC(=NC(C)c1ccccc1)c1c(O)n(C)c(=O)n(C)c1=O (stereo not drawn) | 67.8 | – | 55.6 | – | –
Cc1c2cccn2cc[n+]1C | – | – | – | – | –
Cc1ccc(N(CC(=O)N2CCn3c2nc2ccccc23)S(=O)(=O)c2c(C)n[nH]c2C)cc1 | – | – | 64 | – | –
Cc1ccc2c(c1)N(CCCC(=O)NCCC1=CCCCC1)C(=O)CO2 | 59 | – | 58 | – | –
S=C(Nc1cccc2ccccc12)N1CCN(c2ncccn2)CC1 | 58 | – | – | – | –
CC(OC(=O)c1ccc2ccccc2n1)C(=O)Nc1ccc(N2CCOCC2)cc1 (stereo not drawn) | – | – | – | – | –
CC(=O)c1cccc(NC(=O)COc2ccc(S(=O)(=O)N3CCCCC3)cc2)c1 | 67 | – | 67 | · | –
Cc1ccc(NC(=O)CSc2nnnn2-c2ccc3c(c2)OCO3)cc1C | · | · | · | – | ·
COc1ccc(S(=O)(=O)N2CCCCCC2)cc1N(C)S(=O)(=O)c1ccc(Cl)cc1 | – | – | – | – | –
CCN(CC)c1ccc(NC(=O)C2CCCN(S(=O)(=O)c3cnc[nH]3)C2)c(C)c1 (stereo not drawn) | – | – | – | – | –
COc1ccc(C2CC(c3ccco3)n3ncnc3N2)cc1 (stereo not drawn) | · | · | · | – | ·
Cc1ccc(SC(C)C(=O)N2CCCC2)cc1 (stereo not drawn) | 75.5 | – | – | – | –
COc1cc(C(=O)OCc2cc3ccccc3[nH]c2=O)cc(OC)c1OC | · | · | · | – | ·
Cc1cc(C)n(-c2cc(N3CCN(C(=O)c4ccccc4C)CC3)ccc2[N+](=O)[O-])n1 | · | · | · | – | ·
CCn1c(SCC(=O)Nc2cc3oc4ccccc4c3cc2OC)nnc1-c1cccs1 | – | – | 55 | – | –
CS(=O)(=O)N(Cc1ccc(Cl)cc1)c1ccc(C(=O)N2CCN(c3ccccc3)CC2)cc1 | 91 | – | 98 | – | –
O=C(c1ccco1)N1CCCSC1=Nc1ccccc1 | – | – | – | – | –
SMILES | CYP2C19 inh | CYP2C19 activ | CYP2C9 inhib | Cav3 T inh | CYP2C9 act
Cc1c(C(=O)Nc2ccc(F)cc2)oc2ccc(S(=O)(=O)N3CC(C)CC(C)C3)cc12 (stereo not drawn) | – | – | 58 | – | –
CCOc1cc(N2CCOCC2)c(OCC)cc1NC(=O)c1cc(-c2ccco2)nc2ccccc12 | – | – | – | – | –
COc1cccc(C(=O)N(Cc2nc(-c3ccc(C)cc3)no2)C(C)C)c1 | – | – | – | – | –
Cc1ccc(N2CCN(CC3CC=CCC3)CC2)cc1 (stereo not drawn) | 60 | – | – | – | –
CCOC(=O)N1CCC(NC(=O)c2ccc(CS(=O)(=O)c3c(Cl)cccc3Cl)o2)CC1 | – | – | 66.2 | – | –
O=C(c1cc(S(=O)(=O)N2CCOCC2)ccc1F)N1CCN(Cc2ccccc2)CC1 | 75 | – | – | – | –
COc1ccc(NC(=O)c2ccccc2NC(=O)C2CCCO2)cc1 (stereo not drawn) | 50 | – | 80 | – | –
CCCCNc1cc(=O)n(C)c(=O)[nH]1 | – | – | – | – | –
COc1ccc(NS(=O)(=O)c2ccc(S(=O)(=O)N3CCCC3)cc2)cc1Cl | 97.9 | – | 97.0 | – | –
Cc1ccc(-c2nn(-c3ccccc3)c3[nH]c(=O)c(CNCCN(C)C)cc23)cc1 | – | – | – | · | –
Cc1cc(=O)oc(C)c1C(=O)n1nc(C)c2c1C[C@@H]1[C@H]2C1(C)C | – | – | 62 | – | –
O=C(NCCN1CCN(c2ccccc2)CC1)c1cccn2c(=O)c3cc(Cl)ccc3nc12 | – | – | 64 | – | –
CCOC(=O)c1c(C)[nH]c(C(=O)Cn2nnc(-c3ccccc3Cl)n2)c1C | – | – | 82.3 | – | –
Cc1cccc(NC(=O)CSc2nnc(Cn3cnc4ccccc43)o2)c1 | · | · | · | – | ·
C#C[C@]1(O)CC[C@H]2[C@@H]3CCc4cc(OC5CCCC5)ccc4[C@H]3CC[C@@]21C | · | · | · | – | ·
COC(=O)CN1C(=O)[C@@H]2[C@H](C1=O)[C@@H]1CC(C(=O)OC)=C[C@@H](C(=O)OC)[C@@H]3C1=C(C(=O)[C@]3(C)NC(=O)c1ccccc1)[C@@H]2C | · | · | · | – | ·
CC(C)(C)n1nc2c(c1NC(=O)Cc1ccc(F)cc1)CSC2 | 64 | – | 68 | – | –
CCCCNC(=O)NS(=O)(=O)c1ccc(C(=O)OC)o1 | – | – | – | – | –
N#CCSc1nnc(Nc2ccccc2)s1 | 84 | – | – | – | –
C/C=C/Cn1c(SC)nc2c1c(=O)[nH]c(=O)n2C | – | – | – | – | –
O=C(Nc1ccccc1Oc1ccccc1)C1CC1 | 70 | – | – | – | –
C/C(N)=C(/C#N)C(=O)COC(=O)CCC1CCCC1 | – | – | – | – | –
CC1(C)NC(=O)N(CC(O)Cn2nnc3ccccc32)C1=O (stereo not drawn) | 69 | – | – | · | –
CCn1c(CCNC(=O)c2ccc(Cl)c(Cl)c2)nnc1SCCOc1ccc(OC)cc1 | – | – | – | – | –
COC(=O)c1ccc(NC(=O)Nc2ccc(F)cc2)cc1 | – | – | 60 | – | –
SMILES | CYP2C19 inh | CYP2C19 activ | CYP2C9 inhib | Cav3 T inh | CYP2C9 act
CN1CCCN(C2C3CC4CC(C3)CC2C4)CC1 (stereo not drawn) | – | – | – | · | –
CCOc1ccc(C2CC(=O)NC3=C2C(=O)CCC3)cc1 (stereo not drawn) | – | – | – | – | –
CC1CCCCN1C(=O)C12CCC(C)(/C(=N/O)C1)C2(C)C (stereo not drawn) | – | – | – | – | –
Cc1cc(C)n2nc(C(=O)Nc3cccnc3)nc2n1 | – | – | – | – | –
Cc1nc2ncnn2c(C)c1CCC(=O)NCCCN1CCN(c2cccc(Cl)c2)CC1 | – | – | – | · | –
Cc1nc2ccccc2c2nc(NC(=O)Cc3ccccc3)nn12 | – | – | – | – | –
CN(CC(=O)NCc1ccccn1)S(=O)(=O)c1ccc(Cl)cc1 | – | – | – | – | –
O=C(c1cnsn1)N1CCN(c2ccccn2)CC1 | – | – | – | – | –
CCOC(=O)C1C(=O)C=C(/C=C/c2ccccc2)CC1c1ccc(Cl)cc1 (stereo not drawn) | – | – | – | – | –
O=C(c1ccccc1Cl)N1CCN(c2ccccn2)CC1 | 82 | – | 78 | – | –
NC(=O)NC(Cc1ccccc1)c1ccccc1 (stereo not drawn) | – | – | – | – | –
Cc1cc(NCCCn2ccnc2)n2nc(C)c(-c3ccccc3)c2n1 | 90.4 | – | 87.6 | – | –

Assay outcomes deposited in PubChem BioAssay by several laboratories.
